Source: PubChem BioAssay
Sampled rows, rich in hits. Any-hit rate of the full collection: about 11%.
G9a inh = qHTS Assay for Inhibitors of Histone Lysine Methyltransferase G9a | Histone-lysine N-methyltransferase EHMT2 (Homo sapiens), Q96KQ7 | G9a H3K9 monomethylation, AlphaScreen, 2 h | Potency, µM (doses to about 102 µM), most hits filed as inhibitors | 350,000 compounds, 8.8% hits; note: nearly all actives have a fitted effect of over 75% in size
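AlphaScreen detection with an anti-monomethyl H3K9 antibody quantified product after a 2 h room-temperature reaction containing 500 nM biotinylated H3K9 peptide, 20 µM SAM and 20 nM enzyme, which had been preincubated 15 min with compound.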
JMJD2A Tudor = qHTS Assay for Inhibitors of JMJD2A-Tudor Domain | Lysine-specific demethylase 4A (Homo sapiens), O75164 | AlphaScreen JMJD2A-Tudor / H3K4me3 peptide binding | Potency, µM (top dose mostly 114 µM), actives largely listed as inhibitors | 390,000 compounds, 4.4% hits | AID 504339, 2011; note: nearly all actives have a fitted effect of over 50% in size
HP1b binding inh = HTS for Inhibitors of HP1-beta Chromodomain Interactions with Methylated Histone Tails. Potency, µM (series often up to 114 µM), most hits filed as inhibitors. 390,000 compounds, 0.56% hits. AID 540317, 2011. Chromobox protein homolog 1 (Homo sapiens), P83916. AlphaScreen HP1-beta / biotin-H3K9me3 peptide binding; note: nearly all actives have a fitted effect of over 70% in size
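Compound inhibition of the preformed complex between 50 nM HP1-beta and 50 nM biotinylated H3K9me3 peptide was read by AlphaScreen. Buffer was PBS pH 7.4 with 0.01% Tween-20. Incubations ran 30 min at room temperature, with 10 ug/mL donor/acceptor beads.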
BAZ2B inh = qHTS Assay for Inhibitors of BAZ2B. 360,000 compounds, 4.4% hits. Bromodomain adjacent to zinc finger domain protein 2B (Homo sapiens), Q9UIF8. AlphaScreen BAZ2B-H3K14Ac peptide displacement. Potency, µM (highest dose often 114 µM), hits mostly inhibitors; note: nearly all actives have a fitted effect of over 60% in size
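Protein-peptide AlphaScreen: BAZ2B 50 nM, b-H3K14Ac 50 nM, 1x PBS pH 7.4 + 0.01% Tween-20. Preincubation 30 min RT; cpd 30 min RT (top 110 uM); beads 20 min RT, light-protected.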
VDR inhibitor = Inhibitors of the vitamin D receptor (VDR): qHTS | 400,000 compounds, 0.93% hits | Potency, µM, most hits filed as inhibitors | AID 504847, 2011 | Vitamin D3 receptor (Homo sapiens), P11473 | VDR-SRC2-3 peptide fluorescence polarization, 2 h
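Measured by FP: displacement of SRC2-3 coactivator peptide from VDR by library compounds, following a two-hour ambient incubation.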
PLK1 PBD inh = qHTS for Inhibitors of PLK1-PDB (polo-like kinase 1 - polo-box domain): Primary Screen. Plk1 PBD binding of FITC phosphopeptide, fluorescence polarization. Potency, µM, actives largely listed as inhibitors. 360,000 compounds, 2.8% hits. AID 720504, 2013; note: series mostly up to about 57 µM; nearly all actives have a fitted effect of over 65% in size
Target sequence (P53350 whole entry, looked up, the tested form may be a part): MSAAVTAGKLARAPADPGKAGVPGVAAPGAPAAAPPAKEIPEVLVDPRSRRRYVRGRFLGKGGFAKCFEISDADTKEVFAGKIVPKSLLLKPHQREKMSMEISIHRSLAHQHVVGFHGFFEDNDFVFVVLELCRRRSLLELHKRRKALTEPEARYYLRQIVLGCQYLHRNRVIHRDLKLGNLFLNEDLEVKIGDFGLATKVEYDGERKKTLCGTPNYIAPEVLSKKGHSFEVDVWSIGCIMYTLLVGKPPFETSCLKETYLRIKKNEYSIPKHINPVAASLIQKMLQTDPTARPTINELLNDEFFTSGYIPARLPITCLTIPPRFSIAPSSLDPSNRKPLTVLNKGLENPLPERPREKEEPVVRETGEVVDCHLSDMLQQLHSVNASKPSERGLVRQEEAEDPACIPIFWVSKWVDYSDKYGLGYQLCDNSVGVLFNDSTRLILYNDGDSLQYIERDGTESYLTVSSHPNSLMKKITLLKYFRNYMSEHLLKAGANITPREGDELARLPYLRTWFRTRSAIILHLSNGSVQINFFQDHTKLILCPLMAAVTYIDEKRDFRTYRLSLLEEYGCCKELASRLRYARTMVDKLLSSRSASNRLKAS
A number is an active result; i = inactive; ? = inconclusive; nt = no result given; ! = not active in a repeat; [ ] = dose if it differs, or a comment. Calls come from the whole dose curve; as a rule, active = well fitted curve in the direction sought with a large enough effect; inconclusive = small, poorly fitted or top-dose-only effect, or another doubt; inactive = no such curve, though single readings can be large; an effect the other way counts as inactive or inconclusive.

SMILES	G9a inh	JMJD2A Tudor	HP1b binding inh	BAZ2B inh	VDR inhibitor	PLK1 PBD inh
COc1ccc(NC(=O)c2noc3c2CSc2ccccc2-3)cc1Cl	i	i	i	i	i	nt
COc1ccc(CCN(C)Cc2c(O)ccc3cc(Br)ccc23)cc1OC	25µM	i	i	i	i	?
O=C1/C(=C/c2ccco2)Cc2ccccc21	?	i	i	?	i	i
C=CCOC(=O)N[C@H](c1cccc(C(F)(F)F)c1)C(C(C)=O)C(C)=O	nt	nt	nt	nt	i	nt
C[C@]12C=CC(=O)C=C1CC[C@@H]1C2[C@@H](O)C[C@@]2(C)C1CC[C@]2(O)C(=O)COC(=O)CCC(=O)O (stereo not given in full)	i	i	i	i	i	i
COc1cccc(N=Cc2nc(-c3ccccc3)oc2OC(C)=O)c1	50µM	i	i	i	?	?
CC(=O)Nc1ccc2nc(-c3ccccn3)[nH]c2c1	?	56.2µM	i	?	i	i
NCCSC1CC(=O)N(c2ccc(Cl)c(Cl)c2)C1=O (stereo not given)	35µM	i	i	?	i	i
COc1ccc(NC2CC(=O)N(c3ccc(C(=O)O)cc3)C2=O)cc1 (stereo not given)	50µM	i	i	i	i	i
CCN(CC)Cc1c(O)ccc2c(-c3ccccc3)cc(=O)oc12	i	i	i	i	i	i
CCCCNC(=O)c1cccc(C(=O)NCCCC)c1	i[12.7 µM]	i	i	i	i	i
COc1ccccc1Nc1nc(-c2sc(N)nc2C)cs1	13µM	?	?	?	i	i
CC(C)C[C@@H](CC(=O)N[C@@H](CCC(=O)O)CC(=O)O)NC(=O)[C@@H]1CNCC[C@H]1NC(=O)C[C@@H](NC(=O)C[C@H](Cc1ccccc1)NC(=O)[C@@H]1CCCC[C@H]1N)C(C)C	nt	nt	nt	nt	i	nt
CCOc1ccccc1CNC(=O)C1CCCN(c2ncnc3onc(-c4ccc(F)cc4)c23)C1 (stereo not given)	i	i	i	i	i	nt
CCCCCCCCCCCCCCC(C(=O)O)C(O)(CC(=O)OC)C(=O)O (stereo not given)	nt	nt	nt	nt	22.4µM	nt
COc1cc(NS(=O)(=O)c2ccc(NC(=O)/C(=C\c3ccccc3OC)NC(=O)c3ccccc3)cc2)nc(OC)n1	20µM	i	i	i	i	i
CC(C)c1nnc(NC(=O)c2nc(SCc3ccc(F)cc3)ncc2Cl)s1	i	i	i	i	i	nt
Cc1ccccc1OCC(=O)N/N=C/c1ccccn1	i	i	i	i	i	30µM
CCc1ccccc1NC(=S)N1CCN(c2cccc(OC)c2)CC1	i[0.501 µM]	i	i	i	i	i
CCCOc1ccc(C(=O)N(Cc2ccc(N(C)C)cc2)CC2CCCO2)cc1 (stereo not given)	11.2µM	39.8µM	?	39.8µM	i	nt
C(=N\NC1=Nc2cccc3cccc1c23)/c1ccccc1	i	i	i	?	i	?
Cc1ccc(NC(=O)Cn2sc3nc(C)cc(C)c3c2=O)c(Cl)c1	0.35µM	1.6µM	?	45µM	?	1.5µM
O=C(Nc1cccnc1Cl)c1ccc(=O)oc1	35.5µM	?	i	56.2µM	i	i
COC(=O)CN1C(=O)[C@H]2[C@@H](c3ccc(C)o3)N3C(=O)CN(Cc4ccccc4)C(=O)[C@@]3(Cc3ccccc3)[C@H]2C1=O	i	i	i	i	i	i
O=C(NCc1cccc(Cl)c1)c1cccn1-c1nnc(N2CCCC2)s1	i	i	i	i	i	nt
SMILES	G9a inh	JMJD2A Tudor	HP1b binding inh	BAZ2B inh	VDR inhibitor	PLK1 PBD inh
COc1ccc(NC(=O)CCn2c(=O)c3cccn3c3cccnc32)c(OC)c1	i	i	i	?	i	nt
O=C(O)c1c[nH]c2cc(C(F)(F)F)ccc2c1=O	i[0.501 µM]	i	i	50µM	i	i
Cc1ccccc1NC(=O)C1c2cccc[n+]2CC(=O)N1Cc1ccc2c(c1)OCO2 (stereo not given)	11µM	?	i	i	i	i
COc1ccc(OC(=O)COc2ccc(C)cc2)cc1	i	i	i	i	i	i
CC(=O)N1CCN(c2ccc(NCc3ccco3)cc2)CC1	i[0.501 µM]	i	i	?	i	nt
C=CCNc1nc(-c2ccc3c(c2)OCCO3)cs1	nt	?	i	nt	i	i
COc1ccc(C(C)NC(=S)NC2CCCC2)cc1OC (stereo not given)	17.8µM	i	i	i	?	i
COc1ccc(OC)c(CCNC(=O)c2cc3cccc4c3n2CCS4)c1	?	?	i	?	i	nt
CCCCCCCCCCCCCCOc1ccc(C(=O)O)o1	nt	nt	nt	nt	11.2µM	nt
CC(C)CCNC(=O)CCCN1C(=O)c2ccccc2Sc2ncccc21	i	i	i	i	i	nt
CCC(=O)NC(c1ccccc1OC)c1ccc2cccnc2c1O (stereo not given)	i	56µM	i	25µM	i	i
CCOC(=O)CSc1nc2c(sc3ccccc32)c(=O)n1CCO	i	56µM	i	i	i	nt
CCN(C(=O)Cn1c(=O)n(Cc2ccccc2)c(=O)c2c1c1cc(OC)ccc1n2C)c1ccccc1	?	i	i	i	i	nt
O=C(COC(=O)CNC(=O)c1ccc(Cl)cc1Cl)NC1CCCCCCC1	?	i	i	i	i	i
CN(CCC1CCOCC1)C(=O)CC1C(=O)NCCN1Cc1ccccc1F (stereo not given)	8.9µM	i	i	i	i	i
COc1ccc(C[C@H]2CN3C(=NC[C@@H]3Cc3ccc(O)cc3)N2C[C@H](C)NC(=O)CCC2CCCCC2)cc1	i[12.7 µM]	i	i	i	i	i
CN(C)c1ccc(O)c2c1CC1CC3C(N(C)C)C(=O)C(C(N)=O)=C(O)[C@@]3(O)C(=O)C1=C2O (stereo not given in full)	nt	8.9µM	i	nt	i	i
COc1ccc(Nc2cc(C(=O)NCc3ccccn3)c3ccccc3n2)c(OC)c1	i	nt	nt	?	nt	nt
Cc1nc(-c2nnc(SCC(=O)Nc3ccc(Cl)cc3)n2C)cs1	i	i	i	i	i	i
CC(OC(=O)C1CC(=O)N(Cc2ccccc2)C1)C(=O)Nc1cccc(C#N)c1 (stereo not given)	i	i	i	i	i	i
COC(=O)c1ccccc1NC(=O)NC1CCCCC1	i	i	i	i	i	i
